# Compound activity from PubChem.
# The sample as a whole holds a higher share of hits than the screen did.
# Vaccinia pol inh: vaccinia E9 polymerase processive synthesis inhibitors, primary screen, biochemical, absorbance; Vaccinia virus DNA polymerase (E9) processive complex; in vitro processive DNA synthesis, absorbance read-out; active compounds read low; normalized absorbance, % (no concentration beside the values); hit rate 0.94% among 46,000; in the data active = normalized absorbance mostly below about 85%, no sharp cut-off; inactive = mostly above about 86%
# A number is an active result; i = inactive.
SMILES,Vaccinia pol inh
Oc1ccc(Cl)cc1,i
Oc1c(Cl)cc(Cl)cc1C=Nc1ccc2n[nH]nc2c1,i
CC(C)C1Cc2c(sc3nc(SCc4ccc(Cl)c(Cl)c4)nc(N)c23)CO1 (configuration not stated),i
COc1ccc(-c2cc(=Nc3ccc(OC)c(OC)c3)c3ccccc3o2)cc1,i
O=C(Nc1ccccc1Cl)c1cc(-c2cccs2)nc2ccccc12,i
CCN(CC)Cn1nc2c3c(cccc3c1=O)-c1ccccc1-2,57
CSCCC(C(=O)O)n1c(O)c(/C=C2\C=Nc3ccccc32)sc1=S (configuration not stated),78
CCN(CC)S(=O)(=O)c1ccc(C(=O)Nc2nccs2)cc1,86
O=C(Nc1cccc(C(F)(F)F)c1)C(F)(F)F,i
Nc1sc2c(c1-c1nc3ccccc3[nH]1)CCCC2,i
Cc1ccc(C)n1-c1cccc(C(F)(F)F)c1,i
COc1ccc2c(c1)-c1ccccc1S(=O)(=O)N2C,i
Cn1c(=O)cc(SCC(=O)NCCN2CCOCC2)c2ccc(Cl)cc21,i
O=C(O)CCCC(=O)c1ccccc1,i
CCc1ccc(C(=O)Nc2nnn(CC)n2)cc1,i
COc1ccccc1-c1[nH]ncc1CNCCc1ccccc1,i
COc1c(F)c(F)c(C(=O)O)c(Nc2ccc(C)cc2C)c1F,i
Cc1cc(C)nc(NN)n1,i
Cc1csc2sc(-c3ccnc(SCC(=O)NCc4ccccc4)n3)c(C)c12,i
CCOc1ncccc1C(=O)OCc1ccccc1,i
CCCNC(=O)Cn1c(C(=O)OC)ccc1-c1ccco1,i
NCCSSCCN,i
COC(=O)c1c2c(n3ccccc13)C(=O)c1ccccc1C2=O,62
COc1ccc(-c2cc(=O)c3cc(OC(=O)c4ccc(OC)c(OC)c4)ccc3o2)cc1,i
Cc1cc(C)c2c(=O)[nH]c(SCc3ccccc3C)nc2n1,i
SMILES,Vaccinia pol inh
CCOc1ccc(S(=O)(=O)NC)cc1,i
Nc1ccccc1-c1nnc(-c2ccc(-c3ccccc3)cc2)o1,66
CCC1CCCCN1CCCNC(=O)c1cc2c(s1)CSC2 (configuration not stated),i
O=S(=O)(c1ccc(OC(F)(F)F)cc1)N1CCCC(c2ccccc2)C1 (configuration not stated),i
CCOc1ccc(-c2nc3ccc(-c4nc5ccc(N6CCN(C)CC6)cc5[nH]4)cc3[nH]2)cc1,23
CS(=O)(=O)N1N=C(c2cccs2)CC1c1ccccc1F (configuration not stated),i
Cc1nn(-c2ncc(C(F)(F)F)cc2Cl)c(C)c1CS(=O)(=O)c1ccccc1,i
CC12C(=O)N(CCC3=CCCCC3)C(=O)C1C(c1ccccc1)C=CC2c1ccccc1 (configuration not stated),i
Cc1ccc(C(=O)NC(CC(=O)O)C(F)(F)F)cc1 (configuration not stated),i
Cc1nn(-c2ccccc2)c2sc(C(=O)NCCCN3CCCC3=O)cc12,i
CC1CCCCN1CCCNC(=O)c1cc2c(s1)-c1ccc(Cl)cc1SC2 (configuration not stated),69
COc1ccc2c(c1)c1c3n2CCN=C3N(C)CC1,58
C=CCn1c2ccccc2c2nc3ccccc3nc21,i
CC(=O)n1c2ccccc2c2ccccc21,67
Clc1cccc(C=NN2CCN(Cc3ccccc3)CC2)c1Cl,i
Cc1nc2ccccc2c2oc(C(=O)NC3CCCC3)cc12,i
Cc1ccc(SCc2cc(=O)[nH]c(/N=C(/N)Nc3ccccc3)n2)cc1,i
Cc1ccc(-c2nn(CC(=O)N(C)C)c(=O)c3ccccc23)cc1,i
COc1ccc(-c2cc(=Nc3ccc(O)cc3)c3cc(C)ccc3o2)cc1,54
O=C(OCc1cccc(COC(=O)c2ccc(Cl)cc2)n1)c1ccc(Cl)cc1,i
C=CC[N+]1(CC#Cc2ccccc2)CCOCC1,i
Cc1nc2ccccc2c2oc(C(=O)N3CCC(C)CC3)cc12,i
Cc1ccc(C)c(CSc2nncn3c2cc2occc23)c1,i
CC(C)(C)CC[n+]1ccc(/C=N/O)cc1,i
CS[C@H](C)[C@H](OC(C)=O)C(=O)N(C)CCN(C)C (tested in a mixture with another compound),15
SMILES,Vaccinia pol inh
CCOc1ccc(C(=O)C[n+]2ccsc2N)cc1,i
CCOC(=O)c1cnc2ccccc2c1NCCO,i
CCNc1nc(SCC(=O)NC(=O)NCc2ccccc2)nc2sc3c(c12)CCN(C)C3,i
CC(C)(C)NC(=O)c1cccc2c1-c1ccccc1C2=O,i
O=C(O)CC(NC(=O)C(c1ccccc1)c1ccccc1)c1ccco1 (configuration not stated),i
Cc1ccc(C(=O)C(C)OC(=O)c2cccs2)cc1 (configuration not stated),i
CCc1cc2c(=O)c(-c3ccc4c(c3)OCO4)coc2cc1O,82
CC(=O)n1c2ccccc2c2nc(N)sc21,64
CC(=O)NCCc1c[nH]c2ccc(O)cc12,i
O=C(O)c1ccccc1Nc1ccccc1,i
O=C(O)c1ccccc1-c1c2cc(Br)c(=O)cc-2oc2[c]([Hg])c(O)c(Br)cc12,18
O=C(O)CC1(CC(=O)Nc2cccc3cnccc23)CCCC1,i
COc1ccc(-c2c(C)oc3cc(O)ccc3c2=O)cc1,i
O=C(Nc1ccccc1)Nc1ccc(Br)cc1,i
CCSC1=NC(C)(C)C=C(C)N1,i
Cc1cc(CSc2nc(C)cc(C)n2)c2ncccc2c1,i
O=C(Cn1c(=O)oc2cc(S(=O)(=O)N3CCCC3)ccc21)N1CCCC1,i
COc1ccc2c(C)cc(SCC(=O)Nc3ccc4c(c3)OCO4)nc2c1,i
Cc1ccccc1NC1=NC(C)(C)CS1,i
CN(C)c1ccc(C2=CC=CC(=C3C=CC(=[N+](C)C)C=C3)O2)cc1,39
Cc1sc(NC(=O)c2cccs2)c(C(N)=O)c1C,i
Cn1c(=NC(=O)c2ccc(Br)s2)sc2cc(F)ccc21,i
COc1ccc2c(=O)c(-c3ccc4c(c3)OCCO4)coc2c1,i
Cc1ccc(O)cc1,i
COC(=O)C(C)N(C(=O)c1c(F)cccc1F)c1c(C)cccc1C (configuration not stated),i
SMILES,Vaccinia pol inh
CC(C)(C)C(=O)N1CCCC1C(=O)Nc1ccccc1 (configuration not stated),i
N#CC(C#N)=C(N)SCc1ccccc1,i
Cc1ccc2c(c1)-c1onc(C(=O)NC3CCCc4ccccc43)c1CO2 (configuration not stated),i
N#CC(C#N)=C(Nc1ccccc1Cl)SCc1cccc(F)c1,26
Cc1ccc2oc(=O)c3cc(C(=O)NCCCN4CCCCCC4)sc3c2c1,68
O=C(c1ccccc1)C(Sc1nc2ccccc2[nH]1)c1ccccc1 (configuration not stated),i
Cc1ccc(CSCc2ccc(C(=O)NCCC(C)C)o2)cc1,i
COc1cccc(C2(c3ccc(O)cc3)CCCC2)c1,i
CC1CCCN(CCCNC(=O)C2CCCN(c3ncnc4c3nc3n4CCCCC3)C2)C1 (configuration not stated),i
N#CSCC(=O)n1c2ccccc2c2ccccc21,i
Oc1c(Cl)cc(Cl)cc1/C=N/c1ccnn1-c1ccccc1,i
CCC(Cc1cccc(O)c1)C(=O)O (configuration not stated),i
CCN(CC)Cc1c(C)[nH]c2ccccc2c1=O,i
COc1ccc(-c2cc(=NC(CC(C)C)C(=O)O)c3cc(C)ccc3o2)cc1 (configuration not stated),i
CN(C)C(=O)n1nc2c3c(cccc31)C(=O)c1ccccc1-2,i
NNc1ccc(Br)cc1,54
CN(C)S(=O)(=O)c1ccc(C(=O)Nc2nccs2)cc1,i
CCCNC(=O)c1cc(=O)n(Cc2ccc(Cl)cc2)c2ccccc12,i
CCOc1ccc(-c2nc(=S)[nH][nH]2)cc1,i
Cn1c(Sc2c3c(nc4ncnn24)CCC3)nnc1-c1ccccc1,i
COc1ccc(-c2cc(=NCCc3ccccc3)c3cc(C)ccc3o2)cc1,41
